Legend:
Test in all cases: fluorescence anisotropy competition titration; 25 mM sodium phosphate (purification buffer pH 7.2), 225 mM NaCl, 10% v/v glycerol, 5 mM DTT, 0.2 mg/mL BSA, 22 C; low values mean tight binding
Conditions in all cases: protein: recombinant; tags: N-terminal 6xHis-lipoyl-TEV tag, cleaved; chain copies: 4; dsDNA, one strand shown
Dmp53 = target: T1, Dmp53 (Drosophila melanogaster, UniProt Q9N6D8 1-385)
T1 sequence: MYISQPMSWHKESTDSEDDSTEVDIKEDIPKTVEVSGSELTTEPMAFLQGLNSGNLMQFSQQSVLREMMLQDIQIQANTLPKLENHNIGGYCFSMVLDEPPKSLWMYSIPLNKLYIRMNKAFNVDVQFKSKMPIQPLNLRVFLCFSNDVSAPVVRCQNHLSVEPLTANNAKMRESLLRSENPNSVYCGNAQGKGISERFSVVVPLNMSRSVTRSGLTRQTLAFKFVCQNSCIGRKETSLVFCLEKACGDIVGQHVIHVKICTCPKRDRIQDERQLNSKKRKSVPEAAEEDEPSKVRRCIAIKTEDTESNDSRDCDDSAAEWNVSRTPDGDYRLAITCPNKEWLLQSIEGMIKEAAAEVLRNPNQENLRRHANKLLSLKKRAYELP

Hsp53 = Hsp53 (Homo sapiens, UniProt P04637 1-393)
Hsp53, sequence (P04637 whole entry): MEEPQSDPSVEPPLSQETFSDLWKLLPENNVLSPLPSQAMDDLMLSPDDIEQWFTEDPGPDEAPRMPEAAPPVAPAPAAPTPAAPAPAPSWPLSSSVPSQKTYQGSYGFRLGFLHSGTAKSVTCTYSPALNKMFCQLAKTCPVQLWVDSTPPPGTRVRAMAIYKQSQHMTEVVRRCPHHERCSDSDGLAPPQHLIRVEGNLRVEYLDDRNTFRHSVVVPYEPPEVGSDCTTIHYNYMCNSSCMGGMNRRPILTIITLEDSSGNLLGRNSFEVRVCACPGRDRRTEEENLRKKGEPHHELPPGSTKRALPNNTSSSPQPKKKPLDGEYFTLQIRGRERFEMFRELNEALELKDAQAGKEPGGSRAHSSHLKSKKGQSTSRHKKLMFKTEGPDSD

Xlp53 = Xlp53 (Xenopus laevis, UniProt Q7T1D0 1-362)
Xlp53, sequence (Q7T1D0 entry or part of it): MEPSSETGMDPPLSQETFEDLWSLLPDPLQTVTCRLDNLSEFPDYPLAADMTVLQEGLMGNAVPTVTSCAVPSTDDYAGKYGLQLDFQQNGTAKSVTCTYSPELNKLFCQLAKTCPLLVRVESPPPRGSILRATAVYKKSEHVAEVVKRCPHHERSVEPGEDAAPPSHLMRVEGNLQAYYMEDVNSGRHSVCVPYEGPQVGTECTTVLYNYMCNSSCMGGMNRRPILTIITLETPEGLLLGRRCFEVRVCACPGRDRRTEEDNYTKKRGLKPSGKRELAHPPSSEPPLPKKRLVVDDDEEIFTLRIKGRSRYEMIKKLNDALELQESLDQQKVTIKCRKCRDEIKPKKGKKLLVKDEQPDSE

ΔNp63α = target: T2, ΔNp63α (Homo sapiens, UniProt Q9H3D4-2 1-586)
T2 sequence: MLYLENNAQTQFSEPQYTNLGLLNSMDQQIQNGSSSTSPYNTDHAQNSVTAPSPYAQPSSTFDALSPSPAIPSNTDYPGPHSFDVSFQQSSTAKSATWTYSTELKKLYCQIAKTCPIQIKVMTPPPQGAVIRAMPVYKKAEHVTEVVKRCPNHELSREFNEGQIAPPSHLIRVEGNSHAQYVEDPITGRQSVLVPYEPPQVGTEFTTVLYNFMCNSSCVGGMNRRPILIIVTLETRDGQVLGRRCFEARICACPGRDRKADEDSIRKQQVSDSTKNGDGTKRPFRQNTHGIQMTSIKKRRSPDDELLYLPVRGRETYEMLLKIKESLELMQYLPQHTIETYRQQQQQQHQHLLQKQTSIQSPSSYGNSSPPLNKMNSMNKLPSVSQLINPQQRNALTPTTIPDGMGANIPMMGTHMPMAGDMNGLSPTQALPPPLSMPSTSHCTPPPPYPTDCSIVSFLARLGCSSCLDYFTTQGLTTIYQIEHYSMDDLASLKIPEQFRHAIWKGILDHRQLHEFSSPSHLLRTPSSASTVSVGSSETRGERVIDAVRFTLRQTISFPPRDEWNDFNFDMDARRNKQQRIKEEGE

ΔNp63β = target: T3, ΔNp63β (Homo sapiens, UniProt Q9H3D4-4 1-461)
T3 sequence: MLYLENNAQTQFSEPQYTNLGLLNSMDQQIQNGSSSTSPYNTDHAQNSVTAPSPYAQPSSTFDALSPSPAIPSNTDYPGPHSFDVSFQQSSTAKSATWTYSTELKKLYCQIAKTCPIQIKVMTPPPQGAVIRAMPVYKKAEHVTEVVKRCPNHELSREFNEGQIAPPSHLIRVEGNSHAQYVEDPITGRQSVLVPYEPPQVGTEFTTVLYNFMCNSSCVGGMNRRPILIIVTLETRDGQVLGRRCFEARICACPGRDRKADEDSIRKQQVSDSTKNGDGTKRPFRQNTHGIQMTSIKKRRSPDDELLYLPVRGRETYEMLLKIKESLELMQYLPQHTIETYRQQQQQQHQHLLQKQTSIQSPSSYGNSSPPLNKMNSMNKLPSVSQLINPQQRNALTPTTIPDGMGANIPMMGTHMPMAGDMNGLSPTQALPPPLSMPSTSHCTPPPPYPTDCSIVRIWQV

ΔNp63γ = target: T4, ΔNp63γ (Homo sapiens, UniProt Q9H3D4-6 1-393)
T4 sequence: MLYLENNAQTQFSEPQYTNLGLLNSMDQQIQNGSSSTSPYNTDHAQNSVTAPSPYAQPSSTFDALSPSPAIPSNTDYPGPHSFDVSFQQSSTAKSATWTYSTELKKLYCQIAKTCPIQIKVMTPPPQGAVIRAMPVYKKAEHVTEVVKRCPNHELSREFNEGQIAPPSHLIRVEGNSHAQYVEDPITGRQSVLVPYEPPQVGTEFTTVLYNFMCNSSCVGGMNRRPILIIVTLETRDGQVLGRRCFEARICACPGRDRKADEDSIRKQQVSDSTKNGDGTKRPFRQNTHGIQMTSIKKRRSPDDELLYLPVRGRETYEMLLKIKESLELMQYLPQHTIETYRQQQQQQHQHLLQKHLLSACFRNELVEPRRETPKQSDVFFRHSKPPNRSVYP

ΔNp73β = target: T5, ΔNp73β (Homo sapiens, UniProt O15350-9 1-450)
T5 sequence: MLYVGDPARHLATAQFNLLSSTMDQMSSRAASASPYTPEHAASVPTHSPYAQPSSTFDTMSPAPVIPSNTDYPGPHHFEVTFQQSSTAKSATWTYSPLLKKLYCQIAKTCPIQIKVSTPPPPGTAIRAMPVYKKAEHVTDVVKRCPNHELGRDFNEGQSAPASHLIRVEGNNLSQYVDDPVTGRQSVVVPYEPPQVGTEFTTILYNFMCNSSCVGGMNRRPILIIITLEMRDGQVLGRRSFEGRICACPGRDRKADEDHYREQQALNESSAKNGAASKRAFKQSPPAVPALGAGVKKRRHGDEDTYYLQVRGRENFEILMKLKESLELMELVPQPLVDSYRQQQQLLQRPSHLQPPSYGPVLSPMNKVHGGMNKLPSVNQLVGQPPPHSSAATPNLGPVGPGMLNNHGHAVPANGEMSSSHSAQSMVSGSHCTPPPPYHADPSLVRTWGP

p73CT = target: T6, p73CT (Homo sapiens, UniProt O15350 104-383)
T6 sequence: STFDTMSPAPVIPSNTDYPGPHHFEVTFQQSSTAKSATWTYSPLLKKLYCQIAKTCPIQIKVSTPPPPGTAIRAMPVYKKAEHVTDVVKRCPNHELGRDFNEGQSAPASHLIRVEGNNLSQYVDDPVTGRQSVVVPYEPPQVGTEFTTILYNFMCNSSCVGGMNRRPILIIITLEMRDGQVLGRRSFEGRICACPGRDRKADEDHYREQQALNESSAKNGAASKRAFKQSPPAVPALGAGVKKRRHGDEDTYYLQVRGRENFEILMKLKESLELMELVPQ

Drp53 = target: T7, Drp53 (Danio rerio, UniProt P79734 1-373)
T7 sequence: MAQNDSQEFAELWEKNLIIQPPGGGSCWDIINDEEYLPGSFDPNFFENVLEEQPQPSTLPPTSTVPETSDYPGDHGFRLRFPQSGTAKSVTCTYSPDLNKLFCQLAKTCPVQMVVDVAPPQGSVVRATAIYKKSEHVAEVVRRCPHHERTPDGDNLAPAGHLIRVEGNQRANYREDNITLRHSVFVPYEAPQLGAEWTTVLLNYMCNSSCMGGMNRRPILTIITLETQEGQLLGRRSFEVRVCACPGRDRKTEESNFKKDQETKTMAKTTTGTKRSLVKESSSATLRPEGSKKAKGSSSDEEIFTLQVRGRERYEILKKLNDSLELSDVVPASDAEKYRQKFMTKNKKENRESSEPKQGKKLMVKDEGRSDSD

Mmp53 = Mmp53 (Mus musculus, UniProt P02340 1-390)
Mmp53, sequence (P02340 whole entry): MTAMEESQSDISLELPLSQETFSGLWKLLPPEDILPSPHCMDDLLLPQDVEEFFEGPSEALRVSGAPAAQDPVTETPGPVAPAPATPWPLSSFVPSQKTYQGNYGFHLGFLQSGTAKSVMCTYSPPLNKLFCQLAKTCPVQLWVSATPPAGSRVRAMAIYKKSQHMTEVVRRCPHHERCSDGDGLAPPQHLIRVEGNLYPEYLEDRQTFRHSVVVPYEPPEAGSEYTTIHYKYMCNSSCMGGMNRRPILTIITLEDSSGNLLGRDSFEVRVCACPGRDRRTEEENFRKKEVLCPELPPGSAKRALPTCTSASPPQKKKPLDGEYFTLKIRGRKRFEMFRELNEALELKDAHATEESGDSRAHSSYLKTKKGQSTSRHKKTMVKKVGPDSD

Row | Sequence | binding signal (Dmp53) [delta log10 Kd] | binding signal (Hsp53) [delta log10 Kd] | binding signal (Xlp53) [delta log10 Kd] | binding signal (ΔNp63α) [delta log10 Kd] | binding signal (ΔNp63β) [delta log10 Kd] | binding signal (ΔNp63γ) [delta log10 Kd] | binding signal (ΔNp73β) [delta log10 Kd] | binding signal (p73CT) [delta log10 Kd] | binding signal (Drp53) [delta log10 Kd] | binding signal (Mmp53) [delta log10 Kd]
1 | CGCGGACATGCCCGGACATGTCCCGC | 0.26 | 0.03 | 0.03 | 0.06 | 0.13 | 0.12 | 0.03 | 0.05 |  | 
2 | CGCGGACATGGCCGGACATGTCCCGC | 0.93 | 0.73 | 0.89 | 0.85 | 1.06 | 1.21 | 1.18 | 1 |  | 
3 | CGCGGACATGTTCGGACATGTCCCGC | 0.17 | 0.34 | 0.39 | 0.17 | 0.47 | 0.33 | 0.48 | 0.36 | 0.38 | 0.19
4 | CGCGGACATGTCAGGACATGTCCCGC | 0.14 | 0.31 | 0.27 | 0.09 | 0.13 | 0.13 | 0.27 | 0.2 | 0.32 | 0.2
5 | CGCAGACATGTCCGGACATGTCCCGC | 0.03 | 0.01 | 0 | 0 | 0.03 | 0.04 | 0.01 | 0.02 | 0.01 | 0.05
6 | CGCTGACATGTCCGGACATGTCCCGC | 0.02 | 0.16 | 0.13 | 0.08 | 0.1 | 0.1 | 0.11 | 0.09 | 0.22 | 0.18
7 | CGCGGACACGTCCGGACATGTCCCGC | 0.25 | 0.53 | 0.7 | 0.25 | 0.57 | 0.52 | 0.62 | 0.58 | 0.65 | 0.36
8 | CGCGGACATTTCCGGACATGTCCCGC | 1.55 | 0.44 | 0.88 | 1.1 | 1.2 | 1.46 | 1.43 | 1.58 | 1.37 | 0.65
9 | CGCGGAGATGTCCGGACATGTCCCGC | 1.2 | 0.74 | 1.07 | 0.84 | 1.29 | 1.19 | 1.32 | 1.18 | 0.95 | 0.4
10 | CGCGTACATGTCCGGACATGTCCCGC | 0.12 | 0.21 | 0.13 | 0.08 | 0.23 | 0.21 | 0.24 | 0.24 | 0.21 | 0.19
11 | CGCGGACATATCCGGACATGTCCCGC | 0.98 | 0.83 | 1.01 | 0.92 | 1.2 | 1.31 | 1.32 | 1.44 | 1.14 | 0.63
12 | CGCGGACATGTGCGGACATGTCCCGC | 0.23 | 0.49 | 0.57 | 0.3 | 0.46 | 0.49 | 0.65 | 0.53 | 0.54 | 0.36
13 | CGCCGACATGTCCGGACATGTCCCGC | 0.03 | 0.17 | 0.1 | 0.04 | 0.07 | 0.09 | 0 | 0.06 | 0.15 | 0.15
14 | CGCGGACATGTACGGACATGTCCCGC | 0.07 | 0.34 | 0.35 | 0.15 | 0.29 | 0.32 | 0.4 | 0.36 | 0.39 | 0.27
15 | CGCGGACGTGTCCGGACATGTCCCGC | 0.18 | 0.43 | 0.44 | 0.07 | 0.2 | 0.19 | 0.27 | 0.22 | 0.54 | 0.31
16 | CGCGGACAAGTCCGGACATGTCCCGC | 0.22 | 0.16 | 0.18 | 0.02 | 0.15 | 0.19 | 0.12 | 0.19 | 0.35 | 0.27
17 | CGCGAACATGTCCGGACATGTCCCGC | 0 | 0.05 | 0.01 | 0 | 0.02 | 0.1 | 0.03 | 0.05 | 0.08 | 0.08
18 | CGCGGTCATGTCCGGACATGTCCCGC | 0.36 | 0.42 | 0.35 |  | 0.53 | 0.49 |  |  | 0.48 | 0.29
19 | CGCGCACATGTCCGGACATGTCCCGC | 0.21 | 0.37 | 0.27 | 0.15 | 0.36 | 0.37 | 0.44 | 0.39 | 0.41 | 0.28
20 | CGCGGACCTGTCCGGACATGTCCCGC | 0.54 | 0.45 | 0.48 | 0.3 | 0.57 | 0.58 | 0.64 | 0.56 | 0.77 | 0.4
21 | CGCGGGCATGTCCGGACATGTCCCGC | 0.25 | 0.07 | 0.01 |  | 0 | 0.06 |  |  | 0 | 0.03
22 | CGCGGCCATGTCCGGACATGTCCCGC | 0.75 | 0.66 | 0.82 |  | 0.88 | 0.93 |  |  | 0.86 | 0.46
23 | CGCGGACATCTCCGGACATGTCCCGC | 1.51 | 0.9 | 1.38 | 1.33 | 1.45 | 1.68 | 1.8 | 1.56 | 1.3 | 0.67
24 | CGCGGACTTGTCCGGACATGTCCCGC | 0.36 | 0.14 | 0.16 | 0.06 | 0.27 | 0.41 | 0.36 | 0.45 | 0.3 | 0.24
25 | CGCGGACATGACCGGACATGTCCCGC | 0.24 | 0.42 | 0.43 | 0.43 | 0.62 | 0.72 | 0.78 | 0.57 |  | 
26 | CGCGGATATGTCCGGACATGTCCCGC | 1.01 | 0.56 | 0.62 | 0.68 | 0.85 | 0.97 | 1.04 | 1.06 | 0.58 | 0.34
27 | CGCGGACATGTCTGGACATGTCCCGC | 0.03 | 0.13 | 0.07 | 0.04 | 0.05 | 0.05 | 0 | 0.08 | 0.02 | 0.11
28 | CGCGGACAGGTCCGGACATGTCCCGC | 0.35 | 0.36 | 0.41 | 0.17 | 0.43 | 0.43 | 0.49 | 0.41 | 0.65 | 0.4
29 | CGCGGAAATGTCCGGACATGTCCCGC | 1.31 | 0.77 | 0.9 | 1.08 | 0.93 | 1.4 | 1.49 | 1.35 | 1.13 | 0.52
30 | CGCGGACATGTCGGGACATGTCCCGC | 0.02 | 0.27 | 0.22 | 0.11 | 0.11 | 0.1 | 0.17 | 0.17 | 0.19 | 0.24

From PMC2807882, “Conservation of DNA-binding specificity and oligomerisation properties within the p53 family”
